# Source: PubChem (several laboratories)
# Sampled rows, rich in hits. Any-hit rate of the full collection: about 27%.
# CYP2C19 inhib = human CYP2C19 inhibition; P33261; CYP2C19 Supersomes, luciferin-H EGE luminescence, 30 min; inhibition, % at 5 µM; 96,000 compounds, 21% hits; AID 778;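 active means CYP2C19 inhibition above a set limit at 5 µM in the primary screen, cut at about 50% in these data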;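 further: plate controls were negative control wells for no effect and 2.5 mM tranylcypromine positive control for full effect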
# sEH inhibitor = soluble epoxide hydrolase (human) inhibition | P34913 | recombinant human sEH enzymatic activity assay | inhibition, % at 2 µM | 91,000 compounds, 0.34% hits | AID 707; in the data active means inhibition above about 80%
# CYP2C9 inhib = human CYP2C9 inhibition; P11712; CYP2C9 Supersomes, luciferin-H conversion, luminescence; inhibition, % at 5 µM; 96,000 compounds, 20% hits; AID 777;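 active means blocking of liver enzyme CYP2C9 beyond about 50% at 5 µM, limit read from the data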
# Target sequence (P11712 whole entry, looked up): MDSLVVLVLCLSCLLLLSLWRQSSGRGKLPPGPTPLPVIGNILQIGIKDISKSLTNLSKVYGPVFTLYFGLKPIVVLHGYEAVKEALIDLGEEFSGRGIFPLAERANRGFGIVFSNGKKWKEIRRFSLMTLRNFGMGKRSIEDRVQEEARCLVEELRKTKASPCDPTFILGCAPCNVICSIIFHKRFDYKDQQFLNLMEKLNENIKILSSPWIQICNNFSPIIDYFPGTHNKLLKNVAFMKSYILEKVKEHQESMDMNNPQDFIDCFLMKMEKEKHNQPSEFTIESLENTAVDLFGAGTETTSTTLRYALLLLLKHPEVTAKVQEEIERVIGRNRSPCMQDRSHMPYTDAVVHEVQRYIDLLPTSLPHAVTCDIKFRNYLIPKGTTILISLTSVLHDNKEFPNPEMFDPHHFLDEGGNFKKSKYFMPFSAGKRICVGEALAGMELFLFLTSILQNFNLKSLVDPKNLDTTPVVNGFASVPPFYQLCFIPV
# CYP2C9 activ = activators of human CYP2C9; recombinant CYP2C9, luciferin-H conversion, luminescence; stronger effect = higher value; factor 1 = untreated enzyme, 0 = blocked; activation factor at 5 µM; 96,000 compounds, 1.4% hits;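 active means activation factor of 2 or more for CYP2C9 at a 5 µM dose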;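 further: 0 = sulfaphenazole-blocked wells and 1 = vehicle-only wells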
# CYP2C19 activ = increases human CYP2C19 enzyme activity. 96,000 tested, under 10 active. AID 1025. P33261. activation factor at 5 µM. recombinant CYP2C19, luciferin-H EGE luminescence; stronger effect = higher value; 0 = fully inhibited enzyme, 1 = untreated enzyme;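 active means activation factor of at least 2 at 5 µM in the primary screen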;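 further: 0 = wells with 2.5 mM tranylcypromine and 1 = vehicle-only wells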
# sEH act = increases human soluble epoxide hydrolase activity. P34913. purified human sEH enzymatic activity, activator screen. activation, % at 2 µM. 91,000 compounds, 0.04% hits; in the data active means activation above about 37%
# * hit, by the source's call; x = not tested or not shown.
SMILES,CYP2C19 inhib,sEH inhibitor,CYP2C9 inhib,CYP2C9 activ,CYP2C19 activ,sEH act
COc1ccccc1CNc1ccc(N2CCCCC2)cc1,77*,13,24,0.8,0.2,-12
O=C(C1CC1)N1CCc2cc(Br)cc(S(=O)(=O)NCc3ccccn3)c21,-6,x,1,1,1.1,x
CC(=O)CC(C)=NCCN=C(C)CC(C)=O,-11,x,-8,1.1,1.1,x
COc1ccccc1N1CCN(C(=O)c2cc3c(=O)n(C)c4ccccc4c3n2C)CC1,89*,x,61*,0.4,0.1,x
CC1CCN(C(=O)CCc2nc3cc(S(=O)(=O)N(C)C)ccc3n2C)CC1,10,-8,11,0.9,0.9,6
COc1ccc(S(=O)(=O)Nc2ccc(F)c(F)c2)cc1Cl,61*,0,34,0.7,0.4,4
Cc1occc1C(=O)N/N=C/c1cnn(C)c1C,x,-9,x,x,x,9
Cc1nn(Cc2c(Cl)cccc2Cl)c(Cl)c1/C=C/C(=O)OCC(=O)NCC(F)(F)F,-24,2,4,1,1.2,0
COc1ccc(CCNC(=O)c2ccc(CS(=O)(=O)c3ccc(C)cc3)o2)cc1OC,18,-5,83*,0.2,0.8,4
CCOc1ccc(C2Nc3ccc4ccccc4c3-c3c2c(=O)oc2ccccc32)cc1 (centres undefined),52*,-5,84*,0.2,0.5,7
NC(=O)C1(N2CCCCC2)CCN(c2ccc3nnc(-c4ccccc4)n3n2)CC1,78*,3,68*,0.3,0.2,-4
COc1cc2nc(SCC(=O)NCCc3ccccc3)n(Cc3ccco3)c(=O)c2cc1OC,66*,x,96*,0,0.3,x
COc1ccc(CN2CCN(S(=O)(=O)c3ccc(F)cc3)CC2)c(OC)c1OC,87*,4,40,0.6,0.1,-4
O=c1c(-c2nnc(SCc3ccc(Cl)c(Cl)c3)o2)cccn1Cc1ccccc1,84*,-17,56*,0.4,0.2,20
COc1ccc2c(c1OC)C(=O)N(C(C)C(=O)O)C2=O (centres undefined),-8,-6,-4,1,1.1,6
O=C(CNS(=O)(=O)c1ccc2ccccc2c1)OCc1nnc(-c2ccccc2)o1,3,26,9,0.9,1,-25
O=C(C1CCN(S(=O)(=O)c2cccc3nsnc23)CC1)N1CCCc2ccccc21,11,-3,4,1,0.9,1
CCc1cccc(CC)c1NC(=O)c1cccc(NC(=O)c2ccccc2)c1,10,-6,74*,0.3,0.9,6
CC(C)(Oc1ccc(Cl)cc1)C(=O)NCc1ccncc1,99*,8,98*,0,0,-8
COc1cc(C(=O)O)ccc1OCc1c(C)noc1C,-21,10,-7,1.1,1.2,-8
CCN1C2=C(C(=O)CCC2)C(c2ccc(O)cc2)C2=C1CCCC2=O,-7,4,-4,1,1.1,-1
COCCCNC(=O)c1ccc(Cn2c(=O)c3ccccc3n(Cc3cc(C)ccc3C)c2=O)cc1,75*,19,82*,0.2,0.3,-18
Cn1c(=O)c2c(nc(SCC(=O)O)n2Cc2cc3c(cc2Cl)OCO3)n(C)c1=O,-2,1,21,0.8,1,-2
O=C(Nc1cccc(-c2cn3ccccc3n2)c1)C1CC1,7,-8,15,0.9,0.9,8
O=C(CC1NCCNC1=O)OCCCc1ccccc1 (centres undefined),13,4,-13,1.1,0.9,-3
SMILES,CYP2C19 inhib,sEH inhibitor,CYP2C9 inhib,CYP2C9 activ,CYP2C19 activ,sEH act
COc1ccc(C)cc1N(CC(=O)Nc1cccc(N(C)S(C)(=O)=O)c1)S(C)(=O)=O,20,6,30,0.7,0.8,-4
COC(=O)Cn1cnc(=O)c(C#N)c1/C=C/N(C)C,-14,x,0,1,1.1,x
O=C(CCNS(=O)(=O)c1cccc2nonc12)NCc1cccs1,16,x,-101,2*,0.8,x
CCOC(=O)c1c(C)oc2cc3c(C(=O)OCC)c(C)oc3cc12,x,-8,x,x,x,8
COCCNc1oc(COc2cccc(C)c2)nc1C#N,57*,6,10,0.9,0.4,-3
CCN1CCN(Cc2nc3c(c(=O)n(C)c(=O)n3C)n2C(C)C(C)=O)CC1 (centres undefined),68*,6,32,0.7,0.3,-4
CCCN1C=CC(=C2C(=O)c3ccccc3C2=O)C=C1,76*,x,58*,0.4,0.2,x
N#CC(c1ccccc1)c1ccc2c(C(F)(F)F)cc(C(F)(F)F)nc2n1 (centres undefined),-5,-25,16,0.8,1.1,21
Cc1[nH]nc(-c2ccc(O)cc2O)c1Oc1ccccc1,100*,x,99*,0,0,x
O=C(c1cccc2c1C(=O)N(Cc1cccnc1)C2)N1CCN(c2ccccc2)CC1,23,9,0,1,0.8,-8
Cc1oc(-c2ccccc2F)nc1CS(=O)(=O)CC(=O)NCCN(C)C1CCCCC1,-10,-3,3,1,1.1,4
CCOC(=O)N1CCN(C(=O)C(CC)n2nc(C)c3sc4ccccc4c3c2=O)CC1 (centres undefined),9,-20,58*,0.4,0.9,18
C=CCc1ccc(OCCCOc2ccc(C)cc2OC)c(OC)c1,59*,6,32,0.7,0.4,-8
COc1ccc(S(=O)(=O)Nc2cc(C(=O)NC3CCCCCC3)ccc2N2CCOCC2)cc1,49,x,52*,0.5,0.5,x
O=C(CSc1nc2ccccc2[nH]1)Nc1ccc(F)c(F)c1,56*,-2,66*,0.3,0.4,4
COc1ccc(C2(C(=O)NCC3CCCO3)CCOCC2)cc1 (centres undefined),18,1,4,1,0.8,3
CCOC(=O)/C(C#N)=C1/SC(CC)C(=O)N1c1ccc(Br)cc1 (centres undefined),78*,-10,41,0.6,0.2,10
COc1ccc(S(=O)(=O)N(C)c2ccc(C(=O)N3CCC(C(N)=O)CC3)cc2)cc1,-8,-13,50*,0.5,1.1,13
CCCc1ccc(OCc2ccc(C(=O)N3CCN(c4ccccn4)CC3)o2)c(OC)c1,57*,10,57*,0.4,0.4,-9
O=S(=O)(NCC1CCCO1)c1cc(Br)c(Br)s1 (centres undefined),66*,x,-97,2*,0.3,x
O=C(c1cccc(Cl)c1)N(Cc1cccs1)C1CCS(=O)(=O)C1 (centres undefined),32,10,0,1,0.7,-10
O=c1c2[nH]c3ccccc3c2ncn1CCCn1ccnc1,30,-10,72*,0.3,0.7,11
Fc1ccc(C(c2nnnn2Cc2cccs2)N2CCN(C3CCCC3)CC2)cc1 (centres undefined),80*,-9,-11,1.1,0.2,9
COc1ccc(N(CC(=O)Nc2ccc(OC)c(Cl)c2)S(=O)(=O)c2c(C)noc2C)cc1,3,x,0,1,1,x
O=C(COc1ccccc1)N1CCN(c2ncnc3c2cnn3-c2ccccc2)CC1,80*,-1,71*,0.3,0.2,0
CCN(CC)C(=O)C1CCN(S(=O)(=O)c2cccc3nonc23)CC1,65*,-14,-70,1.7,0.3,11
